What all share (parameters): scale not given: direction of the effect not stated beside the values
Assay [1] concerns the target Protein translocase subunit SecA (Escherichia coli (strain K12)) (UniProt P10408). Nature of the assay: Assay to Identify E. coli SecA ATPase Inhibitors. It is filed as functional. The note with it: 30 µM.
In assay [2] the target is T1, Ubiquitin-activating enzyme e1, putative (Leishmania donovani (strain BPK282A1)) (UniProt E9BSI1).
T1 sequence (whole entry): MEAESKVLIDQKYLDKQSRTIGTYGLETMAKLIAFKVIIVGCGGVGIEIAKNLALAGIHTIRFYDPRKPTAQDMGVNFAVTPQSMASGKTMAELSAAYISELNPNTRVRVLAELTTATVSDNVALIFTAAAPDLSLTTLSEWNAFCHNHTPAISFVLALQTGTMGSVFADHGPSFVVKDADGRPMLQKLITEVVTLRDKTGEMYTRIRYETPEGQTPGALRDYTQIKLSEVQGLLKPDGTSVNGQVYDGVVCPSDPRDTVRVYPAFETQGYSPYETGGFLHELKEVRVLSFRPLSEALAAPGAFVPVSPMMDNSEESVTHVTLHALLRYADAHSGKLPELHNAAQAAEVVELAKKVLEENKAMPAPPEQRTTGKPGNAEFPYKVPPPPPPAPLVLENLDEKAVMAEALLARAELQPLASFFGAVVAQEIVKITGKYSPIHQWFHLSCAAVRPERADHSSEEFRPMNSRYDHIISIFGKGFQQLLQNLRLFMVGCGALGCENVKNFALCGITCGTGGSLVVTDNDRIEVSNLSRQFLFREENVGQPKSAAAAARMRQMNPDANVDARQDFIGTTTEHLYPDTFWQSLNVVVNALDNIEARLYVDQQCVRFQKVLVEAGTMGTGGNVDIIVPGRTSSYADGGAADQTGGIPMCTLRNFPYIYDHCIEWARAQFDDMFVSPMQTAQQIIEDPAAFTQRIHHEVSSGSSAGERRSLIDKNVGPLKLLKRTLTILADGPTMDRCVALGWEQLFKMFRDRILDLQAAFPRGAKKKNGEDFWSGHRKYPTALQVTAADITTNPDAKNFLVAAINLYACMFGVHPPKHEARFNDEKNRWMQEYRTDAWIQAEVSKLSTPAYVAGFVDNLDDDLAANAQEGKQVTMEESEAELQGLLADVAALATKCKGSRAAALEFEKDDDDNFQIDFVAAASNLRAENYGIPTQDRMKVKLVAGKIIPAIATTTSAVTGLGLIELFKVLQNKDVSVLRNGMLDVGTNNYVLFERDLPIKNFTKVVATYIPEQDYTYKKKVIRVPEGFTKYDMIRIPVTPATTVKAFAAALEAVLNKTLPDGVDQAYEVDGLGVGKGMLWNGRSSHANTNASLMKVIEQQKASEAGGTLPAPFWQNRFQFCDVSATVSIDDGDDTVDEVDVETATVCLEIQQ
Nature of the assay: Leishmania donovani Ubiquitin Activating Enzyme (LdE1). It is filed as functional. The note with it: 30 µM.

Assay [3] addresses AMP-activated protein kinase, AMPK (Homo sapiens) (UniProt P54646+O43741+P54619+Q9UGJ0+Q9Y478+Q13131+Q9UGI9). Nature of the assay: AMP-dependent Kinase enzyme assay. An in vitro enzyme assay that detects ADP turnover that is directly proportional to AMPK activity. This uses naive AMPK that is activated during the assay with MK-8722. It is filed as functional. The note with it: 30 µM.

In assay [4] the target is Sialic acid-binding Ig-like lectin 9 (Homo sapiens) (UniProt Q9Y336). As to the kind of experiment: Hs-Siglec9 ALPHAscreen SOP 20170721. As to conditions: 10 µM.
Chain of Sialic acid-binding Ig-like lectin 9 (Homo sapiens) (Q9Y336 whole entry): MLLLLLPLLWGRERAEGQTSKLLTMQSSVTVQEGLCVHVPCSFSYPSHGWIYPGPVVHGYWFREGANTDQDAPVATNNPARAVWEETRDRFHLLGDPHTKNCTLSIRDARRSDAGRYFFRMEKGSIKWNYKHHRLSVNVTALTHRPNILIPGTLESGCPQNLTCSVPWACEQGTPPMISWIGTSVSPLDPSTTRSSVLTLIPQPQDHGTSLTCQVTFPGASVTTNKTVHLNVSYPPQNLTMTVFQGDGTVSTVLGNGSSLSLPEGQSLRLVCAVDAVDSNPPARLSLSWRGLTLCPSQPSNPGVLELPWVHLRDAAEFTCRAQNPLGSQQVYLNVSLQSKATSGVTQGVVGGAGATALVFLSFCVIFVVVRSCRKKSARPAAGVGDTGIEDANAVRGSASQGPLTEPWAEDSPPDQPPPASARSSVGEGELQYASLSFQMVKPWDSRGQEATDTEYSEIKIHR
For another assay, the system named is Trypanosoma cruzi. As to the kind of experiment: Trypanosoma cruzi phosphomannomutase and mannose-1-phosphate guanylyltransferase assay. It is filed as functional. The note with it: 10 µM.
Assay [5] addresses T2, Arginase-2, mitochondrial (Homo sapiens) (UniProt P78540).
T2 sequence (whole entry): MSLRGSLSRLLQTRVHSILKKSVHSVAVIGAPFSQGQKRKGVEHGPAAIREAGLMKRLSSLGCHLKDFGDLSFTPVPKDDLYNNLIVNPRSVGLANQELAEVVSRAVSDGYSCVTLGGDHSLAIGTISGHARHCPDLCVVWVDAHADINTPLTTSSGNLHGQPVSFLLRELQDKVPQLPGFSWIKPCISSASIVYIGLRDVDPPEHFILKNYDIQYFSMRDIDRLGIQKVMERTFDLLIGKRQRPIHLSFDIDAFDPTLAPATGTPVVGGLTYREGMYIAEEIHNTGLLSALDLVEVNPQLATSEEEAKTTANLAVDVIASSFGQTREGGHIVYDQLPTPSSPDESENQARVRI
Nature of the assay: in vitro enzyme assay to detect the production of urea directly proportional to the activity of Arginase II. Further: in the data most compounds retested in dose-response had high values. The class given is functional. As to conditions: 33.3 µM.

The target in assay [6] is T3, Proteasome subunit beta (Trypanosoma cruzi) (UniProt O96673).
T3 sequence (whole entry): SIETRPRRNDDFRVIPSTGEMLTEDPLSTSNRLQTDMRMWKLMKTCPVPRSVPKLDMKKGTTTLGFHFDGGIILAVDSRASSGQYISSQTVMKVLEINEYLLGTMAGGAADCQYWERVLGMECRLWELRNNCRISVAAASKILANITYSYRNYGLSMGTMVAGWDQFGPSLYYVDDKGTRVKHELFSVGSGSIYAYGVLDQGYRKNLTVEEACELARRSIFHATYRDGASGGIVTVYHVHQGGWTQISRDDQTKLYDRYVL
As to the kind of experiment: Trypanosoma cruzi proteasome chymotrypsin-like activity (TcProtChymo) assay. Further: in the data most compounds retested in dose-response had high values. It is filed as functional. As to conditions: 9.37 µM.

For another assay, the species on record is Homo sapiens. As to the kind of experiment: To identify inhibition of the IFN signalling (Jak-Stat) pathway via expression of an eGFP reporter gene under the control of an IFN-stimulated response element (ISRE) containing MxA promoter. The class given is functional. As to conditions: 30 µM. On the technique in general: In a reporter assay the amount or activity of a reporter protein is the signal.

Assay [7] addresses T4, Tyrosyl-tRNA synthetase, putative (Trypanosoma cruzi (strain CL Brener)) (UniProt Q4DSP6).
T4 sequence (whole entry): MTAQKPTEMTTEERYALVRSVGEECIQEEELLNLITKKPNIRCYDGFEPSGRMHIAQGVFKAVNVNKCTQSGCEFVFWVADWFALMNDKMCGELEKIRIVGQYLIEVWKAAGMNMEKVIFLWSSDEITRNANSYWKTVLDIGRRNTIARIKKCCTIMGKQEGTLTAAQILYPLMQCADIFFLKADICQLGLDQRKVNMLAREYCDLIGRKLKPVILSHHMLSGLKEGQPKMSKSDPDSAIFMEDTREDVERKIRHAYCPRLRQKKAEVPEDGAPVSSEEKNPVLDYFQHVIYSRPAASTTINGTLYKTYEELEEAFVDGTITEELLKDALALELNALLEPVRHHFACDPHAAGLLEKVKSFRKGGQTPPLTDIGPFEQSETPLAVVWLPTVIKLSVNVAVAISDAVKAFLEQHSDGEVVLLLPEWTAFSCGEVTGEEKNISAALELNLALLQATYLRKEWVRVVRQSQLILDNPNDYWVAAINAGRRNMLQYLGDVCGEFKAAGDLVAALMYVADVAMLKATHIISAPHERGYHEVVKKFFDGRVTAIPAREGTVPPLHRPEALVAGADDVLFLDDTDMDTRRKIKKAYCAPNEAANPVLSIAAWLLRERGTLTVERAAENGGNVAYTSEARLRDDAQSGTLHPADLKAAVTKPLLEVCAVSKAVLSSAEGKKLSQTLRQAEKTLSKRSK
Nature of the assay: Trypanosoma cruzi tyrosyl tRNA synthetase (TcYRS) _High Tyrosine SOP. Further: in the data most compounds retested in dose-response had high values. It is filed as functional. The note with it: 30 µM.

Assay [8] concerns the target T4, Tyrosyl-tRNA synthetase, putative (Trypanosoma cruzi (strain CL Brener)). As to the kind of experiment: Trypanosoma cruzi tyrosyl tRNA synthetase (TcYRS) SOP. It is filed as functional. The note with it: 30 µM.
For assay [9], the target named is Chromo domain-containing protein 1 (Saccharomyces cerevisiae (strain ATCC 204508 / S288c) (Baker's yeast)) (UniProt P32657). As to the kind of experiment: ScCHD-1 Enzyme Inhibition Assay. Further: in the data most compounds retested in dose-response had high values. It is filed as functional. The note with it: 30 µM.
Chain of Chromo domain-containing protein 1 (Saccharomyces cerevisiae (strain ATCC 204508 / S288c) (Baker's yeast)) (P32657 whole entry, the tested form may be a part): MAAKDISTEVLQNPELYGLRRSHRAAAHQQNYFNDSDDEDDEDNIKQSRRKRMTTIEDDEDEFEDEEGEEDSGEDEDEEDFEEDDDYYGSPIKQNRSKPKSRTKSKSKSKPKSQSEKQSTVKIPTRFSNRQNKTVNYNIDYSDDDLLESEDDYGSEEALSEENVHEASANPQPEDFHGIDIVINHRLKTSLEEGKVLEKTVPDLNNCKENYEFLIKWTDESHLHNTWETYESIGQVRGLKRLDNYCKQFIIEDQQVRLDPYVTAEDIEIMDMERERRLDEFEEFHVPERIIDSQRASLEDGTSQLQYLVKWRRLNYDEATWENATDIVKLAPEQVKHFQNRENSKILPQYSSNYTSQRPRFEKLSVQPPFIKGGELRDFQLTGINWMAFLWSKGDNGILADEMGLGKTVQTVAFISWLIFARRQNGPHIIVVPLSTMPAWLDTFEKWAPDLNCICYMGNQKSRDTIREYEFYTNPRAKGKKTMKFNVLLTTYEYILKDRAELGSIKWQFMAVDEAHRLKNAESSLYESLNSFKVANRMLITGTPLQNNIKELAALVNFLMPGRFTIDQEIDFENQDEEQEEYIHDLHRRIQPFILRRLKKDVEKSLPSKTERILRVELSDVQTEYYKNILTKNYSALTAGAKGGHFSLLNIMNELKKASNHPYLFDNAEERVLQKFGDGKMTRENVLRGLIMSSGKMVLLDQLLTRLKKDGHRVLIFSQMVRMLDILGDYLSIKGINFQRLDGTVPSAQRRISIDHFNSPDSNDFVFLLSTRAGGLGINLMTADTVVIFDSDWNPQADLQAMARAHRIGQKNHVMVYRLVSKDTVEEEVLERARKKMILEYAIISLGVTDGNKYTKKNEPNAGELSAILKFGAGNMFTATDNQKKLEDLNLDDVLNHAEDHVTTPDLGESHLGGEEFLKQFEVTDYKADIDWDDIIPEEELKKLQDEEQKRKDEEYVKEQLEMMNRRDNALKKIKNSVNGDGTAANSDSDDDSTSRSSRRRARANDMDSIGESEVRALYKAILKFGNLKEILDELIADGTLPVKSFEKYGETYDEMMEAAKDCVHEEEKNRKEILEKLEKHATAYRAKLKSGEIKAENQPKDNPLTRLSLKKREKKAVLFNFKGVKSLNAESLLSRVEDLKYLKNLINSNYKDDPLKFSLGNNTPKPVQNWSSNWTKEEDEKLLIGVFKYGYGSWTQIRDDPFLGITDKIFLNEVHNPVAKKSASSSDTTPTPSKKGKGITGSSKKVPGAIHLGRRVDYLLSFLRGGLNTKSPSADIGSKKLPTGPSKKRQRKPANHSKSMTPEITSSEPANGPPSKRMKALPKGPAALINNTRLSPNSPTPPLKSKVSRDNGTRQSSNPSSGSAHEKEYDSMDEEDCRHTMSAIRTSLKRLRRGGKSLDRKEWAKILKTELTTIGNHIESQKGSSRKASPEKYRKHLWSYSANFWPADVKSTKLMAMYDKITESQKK

SMILES strings stand for the structures. For some of these results: Results with a measured potency or affinity are listed apart.

Chain of Protein translocase subunit SecA (Escherichia coli (strain K12)) (P10408 whole entry): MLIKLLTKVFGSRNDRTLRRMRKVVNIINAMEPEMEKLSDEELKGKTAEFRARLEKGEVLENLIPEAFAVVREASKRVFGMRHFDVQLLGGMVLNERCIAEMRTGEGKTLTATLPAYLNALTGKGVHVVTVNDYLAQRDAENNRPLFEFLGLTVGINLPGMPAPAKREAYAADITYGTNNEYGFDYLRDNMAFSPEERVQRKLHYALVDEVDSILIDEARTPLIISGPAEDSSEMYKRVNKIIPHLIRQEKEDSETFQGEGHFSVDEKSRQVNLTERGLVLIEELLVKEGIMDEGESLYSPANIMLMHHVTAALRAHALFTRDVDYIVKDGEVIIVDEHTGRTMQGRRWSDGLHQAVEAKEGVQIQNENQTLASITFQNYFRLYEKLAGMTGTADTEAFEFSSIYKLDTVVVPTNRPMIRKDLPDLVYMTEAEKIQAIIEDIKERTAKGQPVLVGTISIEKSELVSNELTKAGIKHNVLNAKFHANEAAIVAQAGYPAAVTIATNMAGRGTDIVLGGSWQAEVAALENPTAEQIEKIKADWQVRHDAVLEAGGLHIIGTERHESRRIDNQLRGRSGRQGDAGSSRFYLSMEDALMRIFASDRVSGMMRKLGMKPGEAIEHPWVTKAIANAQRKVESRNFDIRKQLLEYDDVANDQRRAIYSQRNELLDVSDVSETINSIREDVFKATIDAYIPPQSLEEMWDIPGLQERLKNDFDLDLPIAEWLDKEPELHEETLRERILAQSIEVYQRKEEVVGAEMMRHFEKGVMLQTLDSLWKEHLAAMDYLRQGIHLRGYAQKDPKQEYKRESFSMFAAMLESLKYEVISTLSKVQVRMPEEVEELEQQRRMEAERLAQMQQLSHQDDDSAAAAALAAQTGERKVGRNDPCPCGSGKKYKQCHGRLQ

As to `CCN1CCCN(C(=O)c2cnc(OC(C)C)c(Cl)c2)CC1`, the Percent Effect is -2.83% in assay [1]; -8.22% in [2]; 9.83% in [3]; -2.64% in assay [4]; -15.9% with Trypanosoma cruzi; -1.2% in assay [5]. Besides, the Percent Effect is 3.68% in [6]; 6.45% in the assay filed under Homo sapiens; 1.04% in assay [7]; -30.9% in assay [8]; 1.65% in assay [9].
As to `CCc1nc(CN2CCCC(NCc3ncc(C(C)(C)C)o3)C2)no1` (stereo unspecified), the Percent Effect is -1.05% in assay [1]; 18.2% in assay [2]; 2.6% in assay [3]; -6.25% in assay [4]; 1.27% in the assay on Trypanosoma cruzi; 1.05% in assay [5]. In addition, the Percent Effect in assay [6] is 22.6%; in the assay filed under Homo sapiens, -1.65%; in assay [7] it was 12.4%; in assay [8], 35.3%; in [9], -24.7%.
For `O=C(c1ccc(Br)o1)N1CCCC(n2cncn2)C1` (stereo unspecified), the Percent Effect in assay [1] was -5.45%; in [2], -1.39%; in [3], 0.96%; in assay [4] it was -6.28%; with Trypanosoma cruzi it was -3.6%; in assay [5], -2.21%. The Percent Effect in assay [6] is 4.04%; in the assay listed under Homo sapiens, 7.55%; in [7], 0%; in assay [8], 2.56%; in assay [9] it was 1.43%.
`Cc1csc(NC(=O)CN2CCC(c3ccnn3CCO)CC2)n1`: the Percent Effect was -4.67% in assay [1]; 25.3% in [2]; -7.88% in assay [3]; -3.79% in assay [4]; 4.06% in the assay on Trypanosoma cruzi; 0% in [5]. The Percent Effect is 9.42% in assay [6]; 47.6% in the assay listed under Homo sapiens; 8.37% in assay [7]; 26.6% in assay [8]; -7.33% in assay [9].
For the compound `COc1cccc(N2CCN(C(=O)C(O)c3cccc(Cl)c3)CC2=O)c1` (stereo unspecified), the Percent Effect is 0.76% in [1]; 10.8% in [2]; -5.94% in [3]; -2.7% in assay [4]; -3.48% in the assay with Trypanosoma cruzi; -1.91% in assay [5]. The Percent Effect in assay [6] is 11.2%; in the assay listed under Homo sapiens it was 22.3%; in assay [7], 4.76%; in assay [8], 0%; in [9] it was -1.09%.
For the compound `O=C(NS(=O)(=O)c1ccccc1Cl)c1cccc2c1OCCO2`, the Percent Effect in [1] is -5.38%; in assay [2] it was 5.48%; in assay [3] it was -3.79%; in assay [4], 16.7%; in the assay on Trypanosoma cruzi, 3.53%; in assay [5] it was 8.64%. Moreover, the Percent Effect in assay [6] is 10.7%; in the assay listed under Homo sapiens, 7.24%; in [7], -10.8%; in assay [8] it was -10%; in assay [9], 96.7%.
As to `O=C(c1ccoc1)N1CC[C@H]2OCC[C@@]2(COc2ncccc2F)C1`, the Percent Effect in assay [1] is -6.18%; in [2] it was 18.9%; in assay [3], -5.57%; in assay [4], 25.4%; in the assay with Trypanosoma cruzi, 3.23%; in assay [5] it was 2.73%. The Percent Effect in assay [6] is 6.78%; in the assay filed under Homo sapiens it was -2.11%; in assay [7] it was 4.3%; in assay [8] it was 21%; in assay [9], -7.11%.
Turning to `Cn1cnc(S(=O)(=O)NCCCN2CCCCCC2)c1Cl`, the Percent Effect in assay [1] was -4.4%; in [2], 8.11%; in assay [3] it was -5.51%; in [4], 10.5%; in the assay with Trypanosoma cruzi it was -3.49%; in assay [5] it was 1.6%. The Percent Effect is 6.49% in [6]; 4.76% in the assay filed under Homo sapiens; 5.42% in assay [7]; 6.17% in assay [8]; -6.58% in assay [9].
On to `CC(C)OCCCN1CCCC(c2nc3ccccc3n2C(C)C)C1` (stereo unspecified), for which the Percent Effect in assay [1] is -2.17%; in [2], 13.5%; in assay [3], -7.28%; in [4], -1.96%; in the assay on Trypanosoma cruzi, 3.32%; in assay [5], 32.9%. Also, the Percent Effect in [6] was determined as 15%; in the assay filed under Homo sapiens, 22.4%; in [7] it was 9.9%; in assay [8] it was 13.4%; in assay [9], 6.88%.
For the compound `Cc1nnc2n1CCN(Cc1csc(CC(=O)N(C)C)n1)C2`, the Percent Effect is -4.68% in assay [1]; 10.8% in assay [2]; -6.55% in [3]; 9.69% in assay [4]; -1.21% in the assay with Trypanosoma cruzi; -2.03% in assay [5]. Moreover, the Percent Effect in assay [6] was 3.77%; in the assay listed under Homo sapiens it was 9.18%; in [7], 5.94%; in [8] it was 13.4%; in assay [9], 0.846%.
For the compound `Cc1ccc(N2CCCC(NCC(=O)Nc3cc(C)no3)C2)nn1` (stereo unspecified), the Percent Effect in assay [1] was -1.36%; in assay [2], 13.9%; in assay [3] it was -2.91%; in assay [4] it was -5.54%; in the assay with Trypanosoma cruzi, -3.59%; in assay [5], 0.215%. The Percent Effect in [6] is 13%; in the assay filed under Homo sapiens, 17.8%; in assay [7], 1.04%; in assay [8] it was 7.59%; in [9] it was -23.2%.
